# Key:
# Assay in all cases: DAPPL (digital affinity profiling via proximity ligation, sequencing); 10 mM Tris-HCl pH 7.5, 50 mM NaCl, 1 mM DTT, 4% glycerol, room temperature, 30 min; GST-TFs on glutathione beads, 16-mer random dsDNA library, 0.1% formaldehyde crosslink after washing; high values mean tight binding
# FEV = biological target: T1, FEV (Homo sapiens, UniProt Q99581 1-238); conditions: protein: recombinant; tags: N-terminal GST; dsDNA, one strand shown
# T1 sequence: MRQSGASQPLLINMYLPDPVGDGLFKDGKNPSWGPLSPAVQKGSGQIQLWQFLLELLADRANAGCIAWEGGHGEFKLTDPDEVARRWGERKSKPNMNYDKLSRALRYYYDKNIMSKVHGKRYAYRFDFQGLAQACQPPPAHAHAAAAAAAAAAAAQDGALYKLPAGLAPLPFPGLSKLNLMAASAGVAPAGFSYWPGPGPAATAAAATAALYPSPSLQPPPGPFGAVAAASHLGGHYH
# Method in brief: (§1)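 After expression in yeast as GST fusions, human transcription factors were bound to glutathione beads, DNA-barcoded and mixed with a tag-only sample. The pools were incubated with 200 nmole of a 16-mer random double-stranded DNA library in Tris/NaCl/DTT/glycerol buffer (30 min, room temperature), washed and crosslinked with 0.1% formaldehyde. Proximity ligation with BsaI/T4 ligase ran for 1 h at 37 °C, before PCR amplification and sequencing on an Illumina NextSeq500. Binding signal is a hexamer's read frequency for a factor divided by its frequency for the tag-only sample.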
# ETV5 = ETV5 (Homo sapiens, UniProt P41161 1-510); conditions: protein: recombinant; tags: N-terminal GST; dsDNA, one strand shown
# Sequence of ETV5 (P41161 whole entry): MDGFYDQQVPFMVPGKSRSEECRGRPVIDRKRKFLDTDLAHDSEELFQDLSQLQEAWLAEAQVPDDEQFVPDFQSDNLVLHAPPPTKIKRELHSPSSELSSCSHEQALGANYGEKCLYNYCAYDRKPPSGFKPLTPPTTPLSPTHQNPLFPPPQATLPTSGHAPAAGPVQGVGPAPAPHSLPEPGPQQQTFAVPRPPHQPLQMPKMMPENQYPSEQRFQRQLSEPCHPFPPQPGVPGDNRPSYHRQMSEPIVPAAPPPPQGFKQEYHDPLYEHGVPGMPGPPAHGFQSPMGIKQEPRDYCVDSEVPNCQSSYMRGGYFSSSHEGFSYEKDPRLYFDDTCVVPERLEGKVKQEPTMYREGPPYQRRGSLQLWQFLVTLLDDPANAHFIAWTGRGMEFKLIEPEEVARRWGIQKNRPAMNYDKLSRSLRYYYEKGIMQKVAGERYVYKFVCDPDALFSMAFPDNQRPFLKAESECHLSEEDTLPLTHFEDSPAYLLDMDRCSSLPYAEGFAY
# Method in brief: as §1
# HSF1 = HSF1 (Homo sapiens, UniProt Q00613 1-529); conditions: protein: recombinant; tags: N-terminal GST; chain copies: 3; dsDNA, one strand shown
# Sequence of HSF1 (Q00613 whole entry): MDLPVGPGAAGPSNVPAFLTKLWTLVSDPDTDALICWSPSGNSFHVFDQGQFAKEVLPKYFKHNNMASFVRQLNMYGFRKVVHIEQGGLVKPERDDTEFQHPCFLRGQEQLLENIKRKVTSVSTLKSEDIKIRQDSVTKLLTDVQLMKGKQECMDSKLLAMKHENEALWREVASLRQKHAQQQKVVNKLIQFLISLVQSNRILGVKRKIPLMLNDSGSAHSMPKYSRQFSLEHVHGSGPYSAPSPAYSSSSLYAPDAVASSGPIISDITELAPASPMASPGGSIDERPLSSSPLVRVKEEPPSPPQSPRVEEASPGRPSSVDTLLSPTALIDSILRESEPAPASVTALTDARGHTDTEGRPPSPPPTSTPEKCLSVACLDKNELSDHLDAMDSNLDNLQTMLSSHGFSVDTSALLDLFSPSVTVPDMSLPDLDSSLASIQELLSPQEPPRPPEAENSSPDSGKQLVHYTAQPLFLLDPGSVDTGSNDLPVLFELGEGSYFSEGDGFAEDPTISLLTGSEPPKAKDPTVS
# Method in brief: as §1
# SPIC = biological target: T2, SPIC (Homo sapiens, UniProt Q8N5J4 1-248); conditions: protein: recombinant; tags: N-terminal GST; dsDNA, one strand shown
# T2 sequence: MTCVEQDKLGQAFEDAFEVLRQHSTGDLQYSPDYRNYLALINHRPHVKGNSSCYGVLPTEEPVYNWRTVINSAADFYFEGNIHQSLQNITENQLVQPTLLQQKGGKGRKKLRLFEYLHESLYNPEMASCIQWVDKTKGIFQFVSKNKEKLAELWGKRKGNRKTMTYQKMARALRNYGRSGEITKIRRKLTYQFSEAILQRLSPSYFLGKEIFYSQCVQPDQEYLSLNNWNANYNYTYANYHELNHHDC
# Method in brief: as §1
# ELF4 = ELF4 (Homo sapiens, UniProt Q99607 1-663); conditions: protein: recombinant; tags: N-terminal GST; dsDNA, one strand shown
# Sequence of ELF4 (Q99607 whole entry): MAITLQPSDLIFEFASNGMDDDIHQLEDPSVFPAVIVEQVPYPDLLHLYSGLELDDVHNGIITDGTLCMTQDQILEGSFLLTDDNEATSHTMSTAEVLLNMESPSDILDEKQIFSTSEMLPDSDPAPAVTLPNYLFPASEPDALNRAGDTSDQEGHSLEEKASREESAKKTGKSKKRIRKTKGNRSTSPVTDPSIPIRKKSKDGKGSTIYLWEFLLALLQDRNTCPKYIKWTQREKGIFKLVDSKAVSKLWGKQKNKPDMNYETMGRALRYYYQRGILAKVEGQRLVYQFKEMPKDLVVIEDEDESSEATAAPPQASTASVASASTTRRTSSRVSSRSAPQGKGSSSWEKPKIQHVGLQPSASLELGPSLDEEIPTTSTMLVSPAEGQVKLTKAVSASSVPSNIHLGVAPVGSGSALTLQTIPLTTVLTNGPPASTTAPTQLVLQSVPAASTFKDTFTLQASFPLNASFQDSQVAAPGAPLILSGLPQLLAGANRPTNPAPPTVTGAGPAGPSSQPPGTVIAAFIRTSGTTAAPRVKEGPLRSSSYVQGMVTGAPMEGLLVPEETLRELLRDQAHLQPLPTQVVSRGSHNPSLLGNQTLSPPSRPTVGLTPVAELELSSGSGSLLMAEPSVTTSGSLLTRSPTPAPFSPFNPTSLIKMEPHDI
# Method in brief: as §1
# ELK4 = biological target: T3, ELK4 (Homo sapiens, UniProt P28324-2 1-405); conditions: protein: recombinant; tags: N-terminal GST; dsDNA, one strand shown
# T3 sequence: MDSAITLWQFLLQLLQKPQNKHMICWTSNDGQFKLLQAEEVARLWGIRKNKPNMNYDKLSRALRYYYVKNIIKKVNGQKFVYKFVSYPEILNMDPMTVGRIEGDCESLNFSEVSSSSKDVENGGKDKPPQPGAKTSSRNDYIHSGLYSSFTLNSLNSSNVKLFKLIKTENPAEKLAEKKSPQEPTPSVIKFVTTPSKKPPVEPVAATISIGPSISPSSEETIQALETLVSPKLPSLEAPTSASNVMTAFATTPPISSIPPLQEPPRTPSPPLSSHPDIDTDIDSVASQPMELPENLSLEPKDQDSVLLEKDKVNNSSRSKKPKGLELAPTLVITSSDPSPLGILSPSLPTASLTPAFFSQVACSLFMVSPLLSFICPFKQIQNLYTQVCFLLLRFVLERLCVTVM
# Method in brief: as §1
# ETV2 = biological target: T4, ETV2 (Homo sapiens, UniProt O00321 1-342); conditions: protein: recombinant; tags: N-terminal GST; dsDNA, one strand shown
# T4 sequence: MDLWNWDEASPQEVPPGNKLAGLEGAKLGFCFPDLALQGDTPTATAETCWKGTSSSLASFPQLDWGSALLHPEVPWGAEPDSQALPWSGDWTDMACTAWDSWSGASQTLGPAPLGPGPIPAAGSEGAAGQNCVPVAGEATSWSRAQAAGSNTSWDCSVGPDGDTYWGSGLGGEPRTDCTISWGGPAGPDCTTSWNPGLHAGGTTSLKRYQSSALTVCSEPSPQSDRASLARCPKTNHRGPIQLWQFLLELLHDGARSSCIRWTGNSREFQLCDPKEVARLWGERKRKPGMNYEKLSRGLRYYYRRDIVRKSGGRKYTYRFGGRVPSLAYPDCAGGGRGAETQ
# Method in brief: as §1
# ELF3 = biological target: T5, ELF3 (Homo sapiens, UniProt P78545 1-371); conditions: protein: recombinant; tags: N-terminal GST; dsDNA, one strand shown
# T5 sequence: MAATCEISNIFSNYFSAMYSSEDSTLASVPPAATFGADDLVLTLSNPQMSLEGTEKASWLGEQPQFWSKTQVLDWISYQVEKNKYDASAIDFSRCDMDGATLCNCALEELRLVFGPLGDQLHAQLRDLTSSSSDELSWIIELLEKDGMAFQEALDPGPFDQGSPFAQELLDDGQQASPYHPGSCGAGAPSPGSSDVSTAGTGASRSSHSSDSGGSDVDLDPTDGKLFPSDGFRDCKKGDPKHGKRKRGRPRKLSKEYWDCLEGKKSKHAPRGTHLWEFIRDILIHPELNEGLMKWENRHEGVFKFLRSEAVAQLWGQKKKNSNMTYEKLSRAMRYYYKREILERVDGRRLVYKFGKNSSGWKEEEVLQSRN
# Method in brief: as §1
# CRX = CRX (Homo sapiens, UniProt O43186 1-299); conditions: protein: recombinant; tags: N-terminal GST; dsDNA, one strand shown
# Sequence of CRX (O43186 whole entry): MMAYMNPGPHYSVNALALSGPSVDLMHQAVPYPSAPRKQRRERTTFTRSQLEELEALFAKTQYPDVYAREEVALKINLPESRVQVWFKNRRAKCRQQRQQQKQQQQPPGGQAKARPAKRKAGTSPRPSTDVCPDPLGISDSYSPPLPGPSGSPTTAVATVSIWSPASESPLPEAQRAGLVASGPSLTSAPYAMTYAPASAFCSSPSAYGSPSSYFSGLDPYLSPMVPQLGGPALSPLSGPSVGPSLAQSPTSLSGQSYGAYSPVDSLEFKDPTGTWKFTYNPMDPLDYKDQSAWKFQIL
# Method in brief: as §1
# ETV1 = ETV1 (Homo sapiens, UniProt P50549 1-477); conditions: protein: recombinant; tags: N-terminal GST; dsDNA, one strand shown
# Sequence of ETV1 (P50549 whole entry): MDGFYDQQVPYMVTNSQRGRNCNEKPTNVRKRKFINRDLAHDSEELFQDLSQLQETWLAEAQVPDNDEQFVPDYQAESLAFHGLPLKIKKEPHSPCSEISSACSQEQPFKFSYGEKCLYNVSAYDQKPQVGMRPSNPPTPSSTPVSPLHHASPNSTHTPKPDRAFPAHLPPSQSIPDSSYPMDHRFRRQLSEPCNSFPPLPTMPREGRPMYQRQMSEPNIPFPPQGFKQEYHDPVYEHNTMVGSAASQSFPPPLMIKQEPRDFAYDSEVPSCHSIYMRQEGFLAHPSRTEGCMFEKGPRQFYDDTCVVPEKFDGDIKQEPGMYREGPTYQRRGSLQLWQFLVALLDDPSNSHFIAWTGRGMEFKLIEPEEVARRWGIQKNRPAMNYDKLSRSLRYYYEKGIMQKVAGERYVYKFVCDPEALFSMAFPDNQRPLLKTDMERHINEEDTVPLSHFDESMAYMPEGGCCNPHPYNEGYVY
# Method in brief: as §1
# ERF = biological target: T6, ERF (Homo sapiens, UniProt P50548 1-548); conditions: protein: recombinant; tags: N-terminal GST; dsDNA, one strand shown
# T6 sequence: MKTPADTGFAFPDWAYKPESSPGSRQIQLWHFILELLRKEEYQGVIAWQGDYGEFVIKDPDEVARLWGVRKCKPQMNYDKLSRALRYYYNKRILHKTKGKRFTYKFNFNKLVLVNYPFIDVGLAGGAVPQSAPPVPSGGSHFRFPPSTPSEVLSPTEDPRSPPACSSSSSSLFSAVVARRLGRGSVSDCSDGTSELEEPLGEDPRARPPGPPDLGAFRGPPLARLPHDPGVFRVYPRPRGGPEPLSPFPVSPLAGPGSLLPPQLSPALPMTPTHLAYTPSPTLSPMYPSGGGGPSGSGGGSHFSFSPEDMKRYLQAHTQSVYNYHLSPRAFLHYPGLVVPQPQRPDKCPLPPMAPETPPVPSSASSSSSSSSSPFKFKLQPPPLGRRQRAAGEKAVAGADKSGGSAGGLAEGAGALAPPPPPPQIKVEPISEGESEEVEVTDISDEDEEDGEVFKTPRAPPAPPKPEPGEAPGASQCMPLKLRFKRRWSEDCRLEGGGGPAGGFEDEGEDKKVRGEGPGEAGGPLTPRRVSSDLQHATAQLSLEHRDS
# Method in brief: as §1
# ETV3L = biological target: T7, ETV3L (Homo sapiens, UniProt Q6ZN32 1-361); conditions: protein: recombinant; tags: N-terminal GST; dsDNA, one strand shown
# T7 sequence: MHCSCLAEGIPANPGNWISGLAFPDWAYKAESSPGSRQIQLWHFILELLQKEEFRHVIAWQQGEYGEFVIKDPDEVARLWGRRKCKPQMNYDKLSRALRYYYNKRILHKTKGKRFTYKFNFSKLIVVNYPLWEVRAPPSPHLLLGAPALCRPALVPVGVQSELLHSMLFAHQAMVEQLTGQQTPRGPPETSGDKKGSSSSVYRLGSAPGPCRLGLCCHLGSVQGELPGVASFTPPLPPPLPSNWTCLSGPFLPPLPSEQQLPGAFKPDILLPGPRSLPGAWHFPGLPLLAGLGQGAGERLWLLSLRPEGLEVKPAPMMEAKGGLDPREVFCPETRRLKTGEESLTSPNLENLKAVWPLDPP
# Method in brief: as §1
# ETS2 = biological target: T8, ETS2 (Homo sapiens, UniProt P15036 1-469); conditions: protein: recombinant; tags: N-terminal GST; dsDNA, one strand shown
# T8 sequence: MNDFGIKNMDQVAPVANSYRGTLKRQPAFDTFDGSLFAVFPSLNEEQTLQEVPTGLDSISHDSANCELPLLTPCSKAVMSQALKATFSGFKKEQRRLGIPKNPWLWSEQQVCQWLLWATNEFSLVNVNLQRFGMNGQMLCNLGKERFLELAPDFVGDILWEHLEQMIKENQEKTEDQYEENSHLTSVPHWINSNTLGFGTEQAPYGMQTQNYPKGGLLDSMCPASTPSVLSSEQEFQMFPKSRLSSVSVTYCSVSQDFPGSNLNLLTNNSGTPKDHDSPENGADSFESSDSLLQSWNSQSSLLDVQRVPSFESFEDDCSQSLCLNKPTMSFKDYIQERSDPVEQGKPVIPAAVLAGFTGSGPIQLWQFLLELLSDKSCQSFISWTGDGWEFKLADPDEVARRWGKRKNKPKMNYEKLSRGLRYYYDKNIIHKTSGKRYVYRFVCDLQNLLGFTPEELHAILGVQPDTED
# Method in brief: as §1
# SPDEF = biological target: T9, SPDEF (Homo sapiens, UniProt O95238 1-335); conditions: protein: recombinant; tags: N-terminal GST; dsDNA, one strand shown
# T9 sequence: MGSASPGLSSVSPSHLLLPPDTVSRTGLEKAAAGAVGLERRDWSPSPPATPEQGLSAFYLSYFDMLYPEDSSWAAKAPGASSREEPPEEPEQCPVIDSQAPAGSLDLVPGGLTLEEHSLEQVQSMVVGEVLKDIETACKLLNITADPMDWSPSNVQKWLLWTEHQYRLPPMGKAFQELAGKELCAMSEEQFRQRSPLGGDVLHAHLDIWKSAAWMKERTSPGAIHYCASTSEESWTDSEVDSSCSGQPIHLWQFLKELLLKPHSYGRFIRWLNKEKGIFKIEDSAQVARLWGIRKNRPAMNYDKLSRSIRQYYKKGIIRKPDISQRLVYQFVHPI
# Method in brief: as §1
# ETV7 = biological target: T10, ETV7 (Homo sapiens, UniProt Q9Y603 1-341); conditions: protein: recombinant; tags: N-terminal GST; dsDNA, one strand shown
# T10 sequence: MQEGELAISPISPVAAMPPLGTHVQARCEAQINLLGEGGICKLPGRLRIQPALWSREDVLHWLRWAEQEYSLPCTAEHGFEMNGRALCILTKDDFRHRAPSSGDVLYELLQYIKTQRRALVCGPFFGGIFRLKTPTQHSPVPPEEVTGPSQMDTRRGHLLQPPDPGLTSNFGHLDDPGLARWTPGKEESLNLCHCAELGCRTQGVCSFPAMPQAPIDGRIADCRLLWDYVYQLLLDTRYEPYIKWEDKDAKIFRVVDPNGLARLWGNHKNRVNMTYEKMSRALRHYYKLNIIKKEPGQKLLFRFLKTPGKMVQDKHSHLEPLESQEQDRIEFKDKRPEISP
# Method in brief: as §1
# ELF5 = biological target: T11, ELF5 (Homo sapiens, UniProt Q9UKW6-2 1-255); conditions: protein: recombinant; tags: N-terminal GST; dsDNA, one strand shown
# T11 sequence: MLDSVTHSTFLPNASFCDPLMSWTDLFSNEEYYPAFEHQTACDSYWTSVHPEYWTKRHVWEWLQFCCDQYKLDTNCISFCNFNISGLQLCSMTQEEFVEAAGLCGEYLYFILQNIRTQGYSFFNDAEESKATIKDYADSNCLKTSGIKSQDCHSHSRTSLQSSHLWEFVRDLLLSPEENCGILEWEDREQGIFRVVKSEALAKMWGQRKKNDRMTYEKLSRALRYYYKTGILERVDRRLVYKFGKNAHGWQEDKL
# Method in brief: as §1
# ETV3 = biological target: T12, ETV3 (Homo sapiens, UniProt P41162-2 1-143); conditions: protein: recombinant; tags: N-terminal GST; dsDNA, one strand shown
# T12 sequence: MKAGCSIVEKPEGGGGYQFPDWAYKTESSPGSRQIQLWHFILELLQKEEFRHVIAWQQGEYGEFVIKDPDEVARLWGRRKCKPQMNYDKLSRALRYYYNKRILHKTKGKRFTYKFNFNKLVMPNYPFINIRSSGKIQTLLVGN
# Method in brief: as §1
# ETV6 = ETV6 (Homo sapiens, UniProt P41212 1-452); conditions: protein: recombinant; tags: N-terminal GST; dsDNA, one strand shown
# Sequence of ETV6 (P41212 whole entry): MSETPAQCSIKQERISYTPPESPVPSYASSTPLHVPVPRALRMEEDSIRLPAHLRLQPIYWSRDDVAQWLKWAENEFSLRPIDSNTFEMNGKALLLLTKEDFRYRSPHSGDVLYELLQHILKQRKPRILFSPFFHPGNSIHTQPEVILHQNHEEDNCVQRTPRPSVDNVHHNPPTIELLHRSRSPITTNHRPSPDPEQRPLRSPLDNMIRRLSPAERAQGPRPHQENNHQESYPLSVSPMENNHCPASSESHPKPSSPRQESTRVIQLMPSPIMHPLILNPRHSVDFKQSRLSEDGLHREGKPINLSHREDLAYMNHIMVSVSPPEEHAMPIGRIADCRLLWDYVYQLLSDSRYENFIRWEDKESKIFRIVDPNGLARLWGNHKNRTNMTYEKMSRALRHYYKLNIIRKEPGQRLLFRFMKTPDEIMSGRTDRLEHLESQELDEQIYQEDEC
# Method in brief: as §1
sequence,measurement,setting,value
AATTGA,binding signal,FEV,"1.11 fold enrichment (6-mer frequency, TF over GST control)"
same,binding signal,ETV5,"1.22 fold enrichment (6-mer frequency, TF over GST control)"
same,binding signal,HSF1,"1.05 fold enrichment (6-mer frequency, TF over GST control)"
same,binding signal,SPIC,"1.1 fold enrichment (6-mer frequency, TF over GST control)"
same,binding signal,ELF4,"1.18 fold enrichment (6-mer frequency, TF over GST control)"
same,binding signal,ELK4,"1.18 fold enrichment (6-mer frequency, TF over GST control)"
same,binding signal,ETV2,"1.18 fold enrichment (6-mer frequency, TF over GST control)"
same,binding signal,ELF3,"1.3 fold enrichment (6-mer frequency, TF over GST control)"
same,binding signal,CRX,"1.1 fold enrichment (6-mer frequency, TF over GST control)"
same,binding signal,ETV1,"1.21 fold enrichment (6-mer frequency, TF over GST control)"
same,binding signal,ERF,"1.24 fold enrichment (6-mer frequency, TF over GST control)"
same,binding signal,ETV3L,"1.13 fold enrichment (6-mer frequency, TF over GST control)"
same,binding signal,ETS2,"1.26 fold enrichment (6-mer frequency, TF over GST control)"
same,binding signal,SPDEF,"1.15 fold enrichment (6-mer frequency, TF over GST control)"
same,binding signal,ETV7,"1.28 fold enrichment (6-mer frequency, TF over GST control)"
same,binding signal,ELF5,"1.21 fold enrichment (6-mer frequency, TF over GST control)"
same,binding signal,ETV3,"1.17 fold enrichment (6-mer frequency, TF over GST control)"
same,binding signal,ETV6,"1.19 fold enrichment (6-mer frequency, TF over GST control)"
